Laboratory results published in the supplement of paper PMC10105736.

tested on: cpb; experiment: MAPPIT interaction score (arbitrary units); higher = stronger binary interaction signal, active = hit call of the paper; conditions: MAPPIT configuration: N-C; pair source set: Lit-BM-16;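 active = MAPPIT score above the 99th percentile of random reference set scores in the same batch; inactive = at or below it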
Description: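 MAPPIT in HEK293T cells: Drosophila bait and prey ORFs (from the FlyBi ORF collection) were co-transfected in quadruplicate, with two wells stimulated by erythropoietin. Interaction-dependent JAK-STAT activation was read out with a STAT-responsive firefly luciferase reporter. Positive calls use the 99th percentile of random reference set (RRS) scores within each batch […]. Batches Dvs01 and Dvs02 used the N-N configuration and Dvs04 the N-C configuration. Pairs come from FlyBi screens, CuraGen, DPiM, Finley Y2H, Lit-BM-16, Lit-BS-16 and RRS.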
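Further: HEK293T cells with Epo stimulation, STAT-responsive firefly luciferase reporter, fold induction versus unstimulated cells divided by the larger fold induction of two negative controls lacking either bait or prey.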

Sequence of cpa (chain, as listed by the source): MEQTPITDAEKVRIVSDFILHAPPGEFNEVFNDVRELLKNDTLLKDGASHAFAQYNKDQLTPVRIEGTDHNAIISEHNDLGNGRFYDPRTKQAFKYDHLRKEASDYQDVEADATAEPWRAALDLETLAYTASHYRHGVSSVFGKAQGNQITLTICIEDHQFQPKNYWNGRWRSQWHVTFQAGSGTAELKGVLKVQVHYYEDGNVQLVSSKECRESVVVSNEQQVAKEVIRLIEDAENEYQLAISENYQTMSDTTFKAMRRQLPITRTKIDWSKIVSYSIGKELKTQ

| Substance | MAPPIT interaction score |
| --- | --- |
| cpa | 4.39 (active) |

same assay, conditions: MAPPIT configuration: N-N; pair source set: Lit-BM-16

| Substance | MAPPIT interaction score |
| --- | --- |
| cpa | 6.04 (active) |
